Measured values reported in PubChem BioAssay AID1224862 (National Center for Advancing Translational Sciences (NCATS), 2016).
Results filed as inconclusive are left out. Where a call stands in place of a potency, no number is given. Active and inactive are the calls of the source. The call rests on the fitted dose curve; in most records, active means well fitted cell-killing curve with a large enough effect; inconclusive means small, poorly fitted or top-dose-only effect, or effect the other way; inactive means flat fitted curve, though single readings scatter.

Assay: Compound cytotoxicity measured by an ATP content assay as a counter-screen for lead compounds in human astrocytoma cell line (SNB-19)
Summary of the method: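 SNB-19 cells, 250 per well, were treated with compounds for 6, 24 or 72 h after overnight seeding. The ATP detection reagent was added 1:1 and luminescence read after 10 min at room temperature, with the signal converted to percent inhibition of viability.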

Structure (SMILES) | Potency
Cc1csc(NC(=O)c2sc3nc4c(c(C(F)(F)F)c3c2N)CCC4)n1 | 4.35 µM (active)
Cc1cccc(/C=C/c2ccccc2)n1 | inactive
Nc1cc(C(F)(F)F)ccc1S | inactive
Cc1ccc(O)c(N=Nc2ccccc2)n1 | 7.74 µM (active)
O=C1C[C@@H](c2ccc(O)cc2)Oc2cc(O)cc(O)c21 | inactive
N#CC1(c2ccc(NC(=O)c3cccnc3NCc3ccncc3)cc2)CCCC1 | inactive
CC1(C)Cc2c(sc(NC(=S)NC(=O)c3ccccc3)c2C(=O)O)CO1 | inactive
COc1ccc2nc(NC(=O)Nc3ccccc3)sc2c1 | 19.5 µM (active)
COc1cccc2c1C(=O)c1c(O)c3c(c(O)c1C2=O)C[C@@](O)(C(=O)CO)C[C@@H]3O[C@H]1C[C@H](N)[C@H](O[C@@H]2CCCCO2)[C@H](C)O1 | inactive
CCOC1OC(=O)C[C@H]1NC(=O)[C@@H]1CCCN1C(=O)[C@@H](NC(=O)c1ccc(N)c(Cl)c1)C(C)(C)C (stereo partly drawn) | inactive
C[C@@H](O[C@H]1OCCN(Cc2n[nH]c(=O)[nH]2)[C@@H]1c1ccc(F)cc1)c1cc(C(F)(F)F)cc(C(F)(F)F)c1 | inactive
CN(C)c1ccc2cc(C(=O)N[C@@H](CCCN=C(N)CCl)C(=O)NCc3ccccc3)ccc2c1 | inactive
CN1CC(=O)N2C(Cc3c([nH]c4ccccc34)[C@H]2c2ccc3c(c2)OCO3)C1=O (stereo partly drawn) | inactive
O=C(O)Cc1ccc(-c2ccccc2)cc1 | inactive
CC=CC[C@@H](C)C(=O)[C@H]1C(=O)N[C@@H](C(C)C)C(=O)N(C)CC(=O)N(C)[C@@H](CC(C)C)C(=O)N[C@@H](C(C)C)C(=O)N(C)[C@@H](CC(C)C)C(=O)N[C@@H](C)C(=O)N[C@H](C)C(=O)N(C)[C@@H](CC(C)C)C(=O)N(C)[C@@H](CC(C)C)C(=O)N(C)[C@@H](C(C)C)C(=O)N1C | inactive
Cc1c(NC(=O)c2ccc(C(C)(C)C)cc2)cccc1-c1cn(C)c(=O)c(Nc2ccc(C(=O)N3CCOCC3)cc2)n1 | inactive
O=C(CS)Nc1ccccc1 | inactive
Cc1oncc1C(=O)Nc1ccc(C(F)(F)F)cc1 | inactive
CCOCCOC(=O)/C=C/c1ccc(OC)cc1 | inactive

Structure (SMILES) | Potency
CC(O)=C(C#N)C(=O)Nc1ccc(C(F)(F)F)cc1 | 8.69 µM (active)
CN(C)CCCSc1ccccc1NC(=O)/C=C/c1ccccc1 | inactive
Nc1nc2ccc([N+](=O)[O-])cc2s1 | inactive
Cc1[nH]c(C=C2C(=O)Nc3ccccc32)c(C)c1CCC(=O)O | inactive
Nc1ccc(O)c(C(=O)O)c1 | inactive
Cc1c(N)c(=O)n(-c2ccccc2)n1C | inactive
COCCn1c2c([n+](Cc3cnccn3)c1C)C(=O)c1ccccc1C2=O | 0.0155 µM (active)
O=C(Nc1ncc([N+](=O)[O-])s1)c1cccs1 | inactive
CCC(C)SSc1ncc[nH]1 (stereo not drawn) | inactive
Oc1cc(O)cc(/C=C/c2ccc(O)c(O)c2)c1 | 24.5 µM (active)
COc1ccc(-c2cc(=O)c3c(O)cc(O)cc3o2)cc1O | inactive
C[C@@H]1CCN(C(=O)CC#N)C[C@H]1N(C)c1ncnc2[nH]ccc12 | inactive
O=c1[nH]nc(Sc2ncc([N+](=O)[O-])s2)n1-c1ccc2c(c1)OCCO2 | 4.89 µM (active)
CC1=C(CO)C(=O)O[C@@H]([C@@H](C)[C@H]2CC[C@H]3[C@@H]4C[C@H]5O[C@]56[C@@H](O)C=CC(=O)[C@]6(C)[C@@H]4CC[C@]23C)C1 | inactive
CC(C)c1ccc2oc3nc(N)c(C(=O)O)cc3c(=O)c2c1 | 1.55 µM (active)
O=C(Nc1ccc(C(=O)O)c(O)c1)c1ccccc1 | inactive
[O-][n+]1ccccc1SSc1cccc[n+]1[O-] | 0.708 µM (active)
Oc1ccc(/C=C/c2cc(O)cc(O)c2)cc1 | 24.5 µM (active)
COc1ccc(CC2=NN3C([C@@H](CCc4ccccc4)[C@@H](C)O)=NC(C)C3C(=O)N2)cc1OC (stereo partly drawn) | inactive
